Source: PubChem BioAssay
Compounds with a hit are over-represented: about 14% of the library has one in this group of screens.
HCV inh: inhibitors of hepatitis C virus infection | Huh7.5.1 HCVcc-Cre infection, luciferase reporter, 44 h | Potency, µM (highest dose often 41.8 µM), for inactives: at the top dose activity change, negative = inhibition, most hits filed as inhibitors | 340,000 tested, 3.4% active; further: potency means the concentration at half of the fitted maximal effect
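Cells seeded at 1,000/well and cultured 4 h, then compounds added followed by HCVcc-Cre virus (~0.5 moi). After 44 h further culture, luciferase substrate was added, plates held 15 min at room temperature, and luminescence read for 15 sec.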
HCMV inh: blocks human cytomegalovirus replication; AID 1259415; activity change, negative = inhibition, % at 57.5 µM; HFF cells, HCMV-luciferase reporter, 72 h; hits give low values; 410,000 tested, 4.5% active; in the data active means activity change below about -60%; inconclusive means no clear call, values can overlap the other calls; inactive means above about -39%
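After 16 h attachment at 37C, HFF cells received test compound and HCMV-luciferase (1 PFU/cell); reporter luminescence read 72 h later, data normalized against buffer-only and known inhibitor Salinomycin.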
Lassa entry inh: inhibitors of Lassa virus binding or cell entry | Potency, µM (highest dose often 37.9 µM), without a hit: at the highest dose activity change, negative = inhibition, actives largely listed as inhibitors | Lassa virus pseudotype entry inhibition, cell reporter | 300,000 tested, 1.2% active; calls by dose curve; tested in HEK293 cells; further: potency means the concentration at half of the fitted maximal effect; nearly all actives have a fitted effect of over 50% in size
Marburg entry inh: Marburg virus entry inhibition; Marburg virus pseudotyped entry inhibition, cell reporter; Potency, µM (top dose mostly 37.8 µM), inactives show at the top dose activity change, negative = inhibition, usual class: inhibitors; 300,000 tested, 1.8% active; calls by dose curve; tested in HEK293 cells; further: potency means the concentration at half of the fitted maximal effect
Pf growth 96h: P. falciparum growth inhibition at 96 hours; P. falciparum luciferase reporter growth, 96 h; Potency, µM (doses to about 28.7 µM), for the others: at the highest dose activity change, negative = inhibition, actives largely listed as inhibitors; 320,000 tested, 6.9% active; AID 504834; further: potency means the concentration at half of the fitted maximal effect
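Plates of compound plus infected erythrocytes (2% hematocrit, 0.05% parasitemia final) incubate 96 hours, 37 C, 5% CO2. Detection reagent added; reduced luminescence from the parasites' luciferase reporter flags inhibition.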
Pf growth 48h: inhibits P. falciparum growth in the first generation, 48 h; P. falciparum luciferase growth in erythrocytes, 48 h; Potency, µM (doses to about 28.7 µM), for inactives: at the highest dose activity change, negative = inhibition, usual class: inhibitors; 310,000 tested, 5.9% active; further: potency means the concentration at half of the fitted maximal effect
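Erythrocytes infected with P. falciparum carrying an integrated firefly luciferase reporter (2% hematocrit, 0.1% parasitemia final) were exposed to compounds in RPMI 1640 with 0.5% Albumax at 37 C, 5% CO2. Growth inhibition was scored as reduced luminescence.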
* marks the source's active call; other numbers are inactive results; [ ] = remark or other dose. Unless noted, the call rests on the fitted dose curve; in most records, active means well fitted inhibition curve with a large enough effect; inconclusive means small, poorly fitted or top-dose-only effect, or another doubt; inactive means no such curve, though single readings can be large or run the other way. On the % scale 0 is the no-effect control and ±100 the full control effect.

COCCNC(=O)C1CCCN(C(=O)COc2ccc(Cl)cc2Cl)CC1 (stereo not drawn) was read as HCMV inh -35.
For COc1cc2[nH]c(=S)nc(NCc3ccccc3)c2cc1OC the results were HCV inh -21%, HCMV inh 4, Marburg entry inh 9%, Pf growth 96h 0.52µM* and Pf growth 48h -19%.
O=C(NC1CCOC1)c1ccc(OC2CCN(CCc3ccccc3)CC2)cc1 (stereo not drawn) was read as HCV inh 1%, HCMV inh inconclusive, Lassa entry inh -1%[46.1 µM], Marburg entry inh inconclusive, Pf growth 96h 2.3µM* and Pf growth 48h -6%.
Screening O=C(NC1(C(=O)NC2CCCCC2)CCCCC1)c1ccc2c(c1)OCO2 returned HCV inh 3%, HCMV inh -1, Lassa entry inh 23%, Marburg entry inh -11%, Pf growth 96h 29% and Pf growth 48h -4%.
COc1cccc(Nc2c3c(nc4nncn24)CCC3)c1 was read as HCMV inh inconclusive, Lassa entry inh -12%[46.1 µM] and Marburg entry inh -23%[46.1 µM].
`CNc1ccc2ncc(-c3ccc(OC)c(OC)c3)n2n1` gave HCMV inh -83*.
For CN1C2C=C3C(C#N)=C(N)C(C#N)(C#N)C(c4ccc(Br)cc4)C3C1CC2 (stereo not drawn) the results were HCV inh -13%, HCMV inh -33, Lassa entry inh -13%, Marburg entry inh 10%, Pf growth 96h 8.3µM* and Pf growth 48h 9.3µM*.
`O=C(c1ccco1)N1CCCC(c2nc(-c3ccc(S(=O)(=O)NCc4ccccc4)cc3)no2)C1` (stereo not drawn) gave HCV inh inconclusive, HCMV inh -88*, Lassa entry inh inconclusive, Marburg entry inh inconclusive, Pf growth 96h 44% and Pf growth 48h inconclusive.
Screening Cc1ccc(NC(=O)C2CCCN(C(=O)c3cnn(-c4ccc(F)cc4)c3-n3cccc3)C2)c(Cl)c1 (stereo not drawn) returned HCMV inh -3 and Lassa entry inh 13%[46.1 µM].
`COc1ccc(COC(=O)CCc2cc(OC)c(OC)c(OC)c2)cc1F` gave HCV inh -11%, HCMV inh 23, Lassa entry inh -1% and Marburg entry inh 2%[46.1 µM].
Screening CC(=O)/C(C#N)=C1\NC(=O)C(Cc2ccc(C)c(Cl)c2)S1 (stereo not drawn) returned HCV inh 3%, HCMV inh -92*, Lassa entry inh inconclusive, Marburg entry inh inconclusive, Pf growth 96h -24% and Pf growth 48h -19%.
For Cc1ccccc1Cn1cc(S(=O)(=O)CC(=O)Nc2nccs2)c2ccccc21 the results were HCV inh inconclusive, HCMV inh -76*, Lassa entry inh -28%, Marburg entry inh inconclusive, Pf growth 96h -29% and Pf growth 48h 12µM*.
`O=C(O)CC(O)CC(O)/C=C/c1c(C2CC2)nc2ccccc2c1-c1ccc(F)cc1` (stereo not drawn) gave Pf growth 96h -7% and Pf growth 48h 0%.
CCOC(=O)C(=O)N(C)c1c(CC)nc2c(OCc3ccccc3)cccn12 was read as HCMV inh 8.
`O=C(CN1CCN(c2ccccn2)CC1)Nc1ccccc1C(=O)Nc1ccccc1` gave HCV inh inconclusive, HCMV inh inconclusive, Lassa entry inh inconclusive, Marburg entry inh 0%[46.1 µM], Pf growth 96h inconclusive and Pf growth 48h inconclusive.
`CSc1ccc(CN(C)C(=O)C2CCN(C(=O)Nc3ccccc3)CC2)cc1` gave HCV inh 10µM*, HCMV inh -8, Pf growth 96h 7% and Pf growth 48h inconclusive.
Screening CCn1c2ccccc2c2cc(NC(=O)c3cc(C)on3)ccc21 returned HCV inh 14µM*, HCMV inh -32, Lassa entry inh inconclusive, Marburg entry inh inconclusive, Pf growth 96h inconclusive and Pf growth 48h inconclusive.
CC(C)C(=O)Nc1ccc(N2CCN(C(=O)c3cccs3)CC2)cc1 was read as HCV inh 17%, HCMV inh 97, Lassa entry inh 4%, Marburg entry inh 14%, Pf growth 96h inconclusive and Pf growth 48h -15%.
For NCCCNc1nc(N)c([N+](=O)[O-])c(NC2CCCCC2)n1 the results were HCV inh 13µM*, HCMV inh -97*, Pf growth 96h inconclusive and Pf growth 48h 2.3µM*.
O=S(=O)(NCc1cccnc1)c1ccc2ccccc2c1 was read as HCV inh -28%, HCMV inh -63*, Lassa entry inh -6%[46.1 µM], Marburg entry inh -19%[46.1 µM], Pf growth 96h 10% and Pf growth 48h 44%.
Screening Cc1ccc(C)c(C(=O)COc2ccccc2[N+](=O)[O-])c1 returned HCV inh -3%, HCMV inh -7, Lassa entry inh -1%, Marburg entry inh 12%, Pf growth 96h 35% and Pf growth 48h -2%.
For COc1ccccc1NC(=O)/C=C/c1ccc(OC)c(S(=O)(=O)N2CCOCC2)c1 the results were HCV inh inconclusive, HCMV inh -9, Marburg entry inh 19%[46.1 µM], Pf growth 96h -5%[5.75 µM] and Pf growth 48h 13µM*.
Screening COc1ccc(NC(=O)c2cc3ccccc3o2)cc1OC returned HCV inh -6%, HCMV inh 45, Lassa entry inh 16%, Marburg entry inh 8%, Pf growth 96h inconclusive and Pf growth 48h 18%.
Screening CCCn1nc(C(=O)NNC(=O)c2cccc(S(=O)(=O)NC(C)C)c2)c2ccccc2c1=O returned HCV inh inconclusive, HCMV inh 29, Lassa entry inh 5%, Marburg entry inh -5%, Pf growth 96h 1.2µM* and Pf growth 48h 3.3µM*.
Cc1cc(C)c(CN2CCN(CCCn3ccc(NC(=O)OCc4ccccc4)nc3=O)CC2)c(C)c1 was read as HCV inh 7.9µM* and HCMV inh -27.
`Oc1ccc2ccccc2c1/C=N/c1nccs1` gave HCV inh -22%, HCMV inh -7, Lassa entry inh -28%, Marburg entry inh -8% and Pf growth 48h inconclusive.
For Cc1ccc(N2C(=O)c3ccccc3C2Nc2ccccc2)nc1 (stereo not drawn) the results were HCV inh -19%, HCMV inh 28 and Pf growth 96h 10µM*.
For C/C=C(\C)C(=O)NCCN1C2=NC[C@H](Cc3ccc(O)cc3)N2C[C@H]1Cc1ccc(O)cc1 the results were HCV inh 1%, HCMV inh 20, Pf growth 96h inconclusive and Pf growth 48h inconclusive.
